Test results published in the supplement of paper PMC10849652.
About 7,900 targets were measured; listed, in parts, are those with a hit and a random draw of the rest. About 0.6% of all pairs of compound and target were hits. Values without a mark were called inactive.

Columns and labels:
Experiment in all cases: log2 fold change, soluble protein after heating vs DMSO (PISA); higher = thermal stabilisation; K562 cells, 10 uM, 30 min; active = over 0.2 and 3.5 SD of the protein, either way, in both replicates (recomputed)
[1] = compound: C1=CC=C(C=C1)[C@H](COC2=CC3=C(C=C2)NC(=O)N3)NC(=O)C4=CC=CN(C4=O)CC5=CC(=C(C=C5)F)F
Method in brief: (§1)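 Aliquots of K562 cells (2×10^6 cells/mL) treated with 10 μM compound for 30 min were heated for 3 min over 48°C-58°C. After pooling and extraction in PBS with 0.5% NP-40 at 4°C, soluble protein from a 21,000xg, 90 min spin was quantified by TMTpro 16plex LC-MS/MS with channel sums equalised. Thermal stability is expressed against control samples, from duplicates, as a log2 fold change.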

[2] = compound: CC1=C(SC2=C1C(=N[C@H](C3=NN=C(N32)C)CC(=O)N)C4=CC=C(C=C4)Cl)C
Method in brief: as §1

[3] = compound: CC1=C2C(=CC=C1)N=C(N(C2=O)C3=CC=CC=C3C)CN4C=NC5=C(N=CN=C54)N
Method in brief: as §1

[4] = compound: Cc1sc2c(c1C)C(c1ccc(Cl)cc1)=N[C@@H](CC(=O)OC(C)(C)C)c1nnc(C)n1-2
Method in brief: as §1

[5] = compound: c1ccc([C@@H]2C[C@H]2NC2CCNCC2)cc1
Method in brief: as §1

UniProt P51665, sequence (P51665 whole entry, looked up): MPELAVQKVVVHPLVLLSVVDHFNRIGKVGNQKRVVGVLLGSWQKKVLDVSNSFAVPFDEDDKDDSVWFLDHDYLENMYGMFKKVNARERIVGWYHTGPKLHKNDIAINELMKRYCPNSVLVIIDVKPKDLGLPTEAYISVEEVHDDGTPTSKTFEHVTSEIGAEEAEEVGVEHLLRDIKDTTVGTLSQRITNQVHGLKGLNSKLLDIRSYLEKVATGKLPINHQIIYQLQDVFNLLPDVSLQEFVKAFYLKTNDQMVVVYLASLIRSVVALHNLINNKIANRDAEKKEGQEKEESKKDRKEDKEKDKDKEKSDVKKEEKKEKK
UniProt Q9BRX2, sequence (Q9BRX2 whole entry, looked up): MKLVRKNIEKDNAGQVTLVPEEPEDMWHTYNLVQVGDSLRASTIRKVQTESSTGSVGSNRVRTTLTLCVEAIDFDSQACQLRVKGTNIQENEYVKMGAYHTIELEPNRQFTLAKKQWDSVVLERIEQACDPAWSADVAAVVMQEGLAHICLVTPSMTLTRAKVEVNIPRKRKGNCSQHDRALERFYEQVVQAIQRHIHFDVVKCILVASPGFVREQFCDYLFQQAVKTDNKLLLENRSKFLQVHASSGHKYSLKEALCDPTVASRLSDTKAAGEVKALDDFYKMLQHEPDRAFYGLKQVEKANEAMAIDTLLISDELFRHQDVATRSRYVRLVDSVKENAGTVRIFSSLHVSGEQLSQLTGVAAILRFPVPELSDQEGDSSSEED
UniProt Q05209, sequence (Q05209 whole entry, looked up): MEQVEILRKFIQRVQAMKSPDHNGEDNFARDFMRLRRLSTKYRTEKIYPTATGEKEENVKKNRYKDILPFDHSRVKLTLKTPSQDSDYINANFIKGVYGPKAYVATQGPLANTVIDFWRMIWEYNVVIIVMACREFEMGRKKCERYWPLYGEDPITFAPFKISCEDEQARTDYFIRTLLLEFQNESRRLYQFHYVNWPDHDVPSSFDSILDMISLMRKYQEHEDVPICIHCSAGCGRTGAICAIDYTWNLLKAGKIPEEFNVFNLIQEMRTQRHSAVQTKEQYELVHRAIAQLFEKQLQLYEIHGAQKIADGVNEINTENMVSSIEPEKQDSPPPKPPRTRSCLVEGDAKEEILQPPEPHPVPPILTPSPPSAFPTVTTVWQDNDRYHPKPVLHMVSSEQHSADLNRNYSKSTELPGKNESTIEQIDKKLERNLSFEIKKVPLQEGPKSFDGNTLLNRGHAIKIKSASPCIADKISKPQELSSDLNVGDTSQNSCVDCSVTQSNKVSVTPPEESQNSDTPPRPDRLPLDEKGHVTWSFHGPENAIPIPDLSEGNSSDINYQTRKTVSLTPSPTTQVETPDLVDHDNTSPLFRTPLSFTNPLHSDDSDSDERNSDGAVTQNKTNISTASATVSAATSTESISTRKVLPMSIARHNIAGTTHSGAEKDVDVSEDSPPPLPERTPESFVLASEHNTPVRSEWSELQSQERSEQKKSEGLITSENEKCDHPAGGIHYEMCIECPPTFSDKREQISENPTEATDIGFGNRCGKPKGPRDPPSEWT
UniProt Q15257, sequence (Q15257 whole entry, looked up): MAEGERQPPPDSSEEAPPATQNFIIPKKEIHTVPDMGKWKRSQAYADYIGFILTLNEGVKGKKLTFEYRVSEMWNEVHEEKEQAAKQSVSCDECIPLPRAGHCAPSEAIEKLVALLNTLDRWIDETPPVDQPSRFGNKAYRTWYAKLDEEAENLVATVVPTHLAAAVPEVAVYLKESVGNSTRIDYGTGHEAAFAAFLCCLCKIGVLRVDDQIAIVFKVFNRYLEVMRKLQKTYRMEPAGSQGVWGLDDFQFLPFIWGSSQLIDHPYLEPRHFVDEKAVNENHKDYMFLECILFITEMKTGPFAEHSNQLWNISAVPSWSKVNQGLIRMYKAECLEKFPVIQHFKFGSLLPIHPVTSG
UniProt Q969N2, sequence (Q969N2 whole entry, looked up): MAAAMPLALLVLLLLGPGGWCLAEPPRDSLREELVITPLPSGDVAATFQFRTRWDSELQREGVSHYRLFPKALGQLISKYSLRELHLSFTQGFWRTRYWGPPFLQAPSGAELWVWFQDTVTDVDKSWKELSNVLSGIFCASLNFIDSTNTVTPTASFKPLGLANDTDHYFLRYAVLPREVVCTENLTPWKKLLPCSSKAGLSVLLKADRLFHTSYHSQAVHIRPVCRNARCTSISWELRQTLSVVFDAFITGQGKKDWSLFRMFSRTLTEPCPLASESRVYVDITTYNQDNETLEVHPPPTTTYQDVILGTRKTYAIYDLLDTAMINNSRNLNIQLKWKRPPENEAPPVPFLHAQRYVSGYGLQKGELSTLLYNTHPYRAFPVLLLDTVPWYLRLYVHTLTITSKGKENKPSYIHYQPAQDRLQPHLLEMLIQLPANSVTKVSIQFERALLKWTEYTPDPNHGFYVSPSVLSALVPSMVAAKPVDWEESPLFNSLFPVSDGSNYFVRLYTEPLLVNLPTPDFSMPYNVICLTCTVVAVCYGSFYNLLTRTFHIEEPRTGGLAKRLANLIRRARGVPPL
UniProt Q9Y5Y5, sequence (Q9Y5Y5 whole entry, looked up): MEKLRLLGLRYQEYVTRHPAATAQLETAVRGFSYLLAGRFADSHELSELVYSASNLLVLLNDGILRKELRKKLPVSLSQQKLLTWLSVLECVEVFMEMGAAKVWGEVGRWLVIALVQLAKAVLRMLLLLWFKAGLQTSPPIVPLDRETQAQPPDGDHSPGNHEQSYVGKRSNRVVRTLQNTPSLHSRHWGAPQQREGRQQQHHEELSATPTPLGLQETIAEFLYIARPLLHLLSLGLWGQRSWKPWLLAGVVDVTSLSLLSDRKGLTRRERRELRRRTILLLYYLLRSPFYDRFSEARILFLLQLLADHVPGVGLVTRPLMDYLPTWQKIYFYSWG
UniProt Q9NTI5, sequence (Q9NTI5 whole entry, looked up): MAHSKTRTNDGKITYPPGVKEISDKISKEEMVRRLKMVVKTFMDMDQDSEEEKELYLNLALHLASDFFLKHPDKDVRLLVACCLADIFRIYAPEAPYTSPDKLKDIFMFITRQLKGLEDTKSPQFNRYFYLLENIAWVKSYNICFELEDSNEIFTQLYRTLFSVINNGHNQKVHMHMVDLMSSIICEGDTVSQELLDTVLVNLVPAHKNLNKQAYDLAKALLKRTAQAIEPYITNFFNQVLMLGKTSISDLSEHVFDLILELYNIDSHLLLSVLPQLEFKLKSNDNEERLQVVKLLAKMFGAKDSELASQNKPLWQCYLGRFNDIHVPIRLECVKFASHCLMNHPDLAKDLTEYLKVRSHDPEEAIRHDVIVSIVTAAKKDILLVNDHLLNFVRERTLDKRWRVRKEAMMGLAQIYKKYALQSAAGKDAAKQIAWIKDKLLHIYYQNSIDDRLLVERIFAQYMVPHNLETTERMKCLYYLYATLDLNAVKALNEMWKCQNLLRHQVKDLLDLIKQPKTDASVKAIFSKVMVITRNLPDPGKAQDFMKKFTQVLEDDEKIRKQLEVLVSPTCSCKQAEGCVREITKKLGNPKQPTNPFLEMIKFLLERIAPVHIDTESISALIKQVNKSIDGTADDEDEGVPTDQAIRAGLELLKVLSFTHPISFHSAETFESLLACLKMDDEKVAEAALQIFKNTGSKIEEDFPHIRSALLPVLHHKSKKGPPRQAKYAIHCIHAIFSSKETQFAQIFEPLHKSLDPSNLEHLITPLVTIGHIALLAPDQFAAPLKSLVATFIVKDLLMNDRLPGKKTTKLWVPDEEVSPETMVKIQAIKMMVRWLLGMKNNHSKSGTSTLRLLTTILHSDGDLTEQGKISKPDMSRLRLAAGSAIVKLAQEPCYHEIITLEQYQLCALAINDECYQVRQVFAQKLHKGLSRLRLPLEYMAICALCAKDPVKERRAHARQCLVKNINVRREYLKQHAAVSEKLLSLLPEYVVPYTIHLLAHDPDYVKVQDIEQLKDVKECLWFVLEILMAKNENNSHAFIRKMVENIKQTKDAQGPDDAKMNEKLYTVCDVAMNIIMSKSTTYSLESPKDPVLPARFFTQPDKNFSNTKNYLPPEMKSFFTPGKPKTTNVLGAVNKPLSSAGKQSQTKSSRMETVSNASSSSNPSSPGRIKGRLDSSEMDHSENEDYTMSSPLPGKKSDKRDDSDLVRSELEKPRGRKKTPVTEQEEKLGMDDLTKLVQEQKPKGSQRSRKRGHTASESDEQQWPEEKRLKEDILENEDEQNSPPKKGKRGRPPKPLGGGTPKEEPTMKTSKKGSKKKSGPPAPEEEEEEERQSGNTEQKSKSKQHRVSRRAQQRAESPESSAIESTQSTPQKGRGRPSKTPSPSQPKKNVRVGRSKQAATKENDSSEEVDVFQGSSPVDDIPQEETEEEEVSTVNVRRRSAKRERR
UniProt Q9UBV8, sequence (Q9UBV8 whole entry, looked up): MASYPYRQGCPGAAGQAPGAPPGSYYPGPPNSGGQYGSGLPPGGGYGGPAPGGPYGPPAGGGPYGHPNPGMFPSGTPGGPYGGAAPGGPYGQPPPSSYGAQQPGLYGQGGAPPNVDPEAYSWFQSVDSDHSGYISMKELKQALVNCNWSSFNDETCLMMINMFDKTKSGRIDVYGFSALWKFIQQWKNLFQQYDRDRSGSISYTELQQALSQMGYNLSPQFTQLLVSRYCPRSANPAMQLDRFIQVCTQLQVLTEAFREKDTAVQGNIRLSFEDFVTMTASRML
UniProt O43242, sequence (O43242 whole entry, looked up): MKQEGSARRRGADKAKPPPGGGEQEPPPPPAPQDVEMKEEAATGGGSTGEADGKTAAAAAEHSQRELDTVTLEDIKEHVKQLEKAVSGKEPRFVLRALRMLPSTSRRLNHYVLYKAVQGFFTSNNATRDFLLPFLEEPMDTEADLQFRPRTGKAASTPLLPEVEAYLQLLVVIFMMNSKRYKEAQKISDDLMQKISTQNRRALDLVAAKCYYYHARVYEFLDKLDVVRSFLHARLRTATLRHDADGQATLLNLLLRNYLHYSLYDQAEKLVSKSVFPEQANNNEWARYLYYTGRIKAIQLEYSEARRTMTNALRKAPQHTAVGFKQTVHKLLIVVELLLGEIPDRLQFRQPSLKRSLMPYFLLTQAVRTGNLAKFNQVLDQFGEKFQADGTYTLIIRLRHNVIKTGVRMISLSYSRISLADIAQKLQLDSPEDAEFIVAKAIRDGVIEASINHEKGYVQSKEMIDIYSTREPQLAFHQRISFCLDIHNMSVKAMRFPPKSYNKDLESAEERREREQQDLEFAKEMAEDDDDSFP

Row | Target | log2 fold change [1] | log2 fold change [2] | log2 fold change [3] | log2 fold change [4] | log2 fold change [5]
1 | PURA (UniProt Q00577) | 0.116 | -0.403 | -0.092 | 0.298 | 0.043
2 | PRKX (UniProt P51817) | -0.754 (active) |  |  |  | 
3 | PML (UniProt P29590) | -0.008 | -0.054 | 0.002 | -0.005 | 0.001
4 | PRKAR1B (UniProt P31321) | 0.21 | -0.026 | 0.059 | 0.019 | -0.061
5 | PDS5A (UniProt Q29RF7) | -0.34 | 0.066 | 0.096 | 0.038 | -0.105
6 | PDS5B (UniProt Q9NTI5) | -0.153 | 0.029 | 0.169 | 0.233 | -0.011
7 | PSMD3 (UniProt O43242) | 0.028 | -0.055 | -0.006 | -0.023 | -0.011
8 | POLR2G (UniProt P62487) | 0.082 | 0.176 | 0.001 | 0.167 | -0.016
9 | POLD3 (UniProt Q15054) | -0.027 | 0.14 | 0.104 | -0.037 | -0.009
10 | PTDSS1 (UniProt P48651) | -0.027 | -0.072 | -0.115 | 0.042 | 0.017
11 | PIK3CD (UniProt O00329) | -0.166 | -0.126 | 0.424 (active) | -0.086 | 0.018
12 | PIGT (UniProt Q969N2) | 0.022 | 0.142 | -0.013 | 0.276 (active) | -0.021
13 | PI4K2B (UniProt Q8TCG2) | 0.007 | 0.031 | 0.065 | 0.024 | -0.041
14 | POLR3D (UniProt P05423) | 0.008 | -0.072 | -0.013 | 0.056 | 0.096
15 | PXK (UniProt Q7Z7A4) | -0.015 | 0.04 | 0.098 | 0.011 | -0.045
16 | PCBP2 isoform 3 (UniProt Q15366) | -0.051 | 0.016 | 0.055 | -0.029 | 0.005
17 | PRKAA1 isoform 2 (UniProt Q13131) | 0.001 | 0.085 | 0.024 | 0.004 | 0.019
18 | PPM1G (UniProt O15355) | -0.139 | 0.025 | 0.081 | 0.002 | -0.089
19 | PDE4A (UniProt P27815) | -0.11 | 0.128 | 0.102 | -0.112 | 0.201
20 | PELO (UniProt Q9BRX2) | -0.037 | 0.116 | 0.103 | 0.064 | -0.049
21 | PEX16 isoform 2 (UniProt Q9Y5Y5) | -0.01 | 0.095 | 0.087 | -0.031 | -0.048
22 | PLCB3 (UniProt Q01970) | -0.019 | -0.015 | 0 | -0.048 | -0.062
23 | PRKAB2 (UniProt O43741) | -0.133 | 0.084 | -0.087 | -0.117 | -0.077
24 | PLSCR1 (UniProt O15162) | 0.017 | 0.036 | -0.016 | -0.051 | 0.055
25 | PHKG2 (UniProt P15735) | 0.028 | -0.033 | 0.013 | 0.051 | 0.026
26 | PBK (UniProt Q96KB5) | -0.06 | 0.016 | 0.067 | 0.023 | -0.016
27 | PTPN12 (UniProt Q05209) | 0.035 | 0.034 | 0.091 | 0.024 | 0.015

Row | Target | log2 fold change [1] | log2 fold change [2] | log2 fold change [3] | log2 fold change [4] | log2 fold change [5]
28 | PPT2 isoform 3 (UniProt Q9UMR5) | 0.015 | -0.062 | -0.011 | -0.053 | 0.03
29 | PSMD7 (UniProt P51665) | 0.033 | -0.102 | -0.024 | 0.034 | 0
30 | PDIK1L (UniProt Q8N165) | -0.255 | 0.001 | 0.044 | 0.062 | -0.005
31 | PLCL1 (UniProt Q15111) | 0.12 | 0.073 | 0.165 | -0.029 | 0.052
32 | PIR (UniProt O00625) | 0.016 | 0.064 | 0.027 | -0.029 | 0.002
33 | PTRH2 (UniProt Q9Y3E5) | 0.018 | 0.068 | 0.019 | -0.106 | -0.02
34 | PCGF2 (UniProt P35227) | -0.046 | 0.133 | -0.015 | 0.002 | -0.05
35 | PRG4 (UniProt Q92954) | 0.007 | -0.044 | -0.15 | -0.309 | -0.033
36 | PNPLA2 (UniProt Q96AD5) | 0.06 | 0.014 | 0.037 | 0.068 | -0.046
37 | PRMT7 (UniProt Q9NVM4) | -0.051 | 0.015 | 0.056 | 0.009 | -0.027
38 | POLR3K (UniProt Q9Y2Y1) | -0.009 | -0.008 | -0.029 | 0.021 | 0.056
39 | PIP4P1 isoform 2 (UniProt Q86T03) | -0.016 | -0.106 | -0.118 | -0.002 | 0.05
40 | PLEKHM2 (UniProt Q8IWE5) | -0.027 | 0.076 | -0.016 | 0.089 | -0.048
41 | PYGL (UniProt P06737) | 0.006 | 0.047 | 0.026 | 0.006 | -0.032
42 | PSMD1 (UniProt Q99460) | 0.017 | -0.087 | -0.058 | -0.017 | 0
43 | PPP2R5C isoform 4 (UniProt Q13362) | -0.03 | -0.003 | 0.117 | -0.019 | 0.012
44 | PPP6R1 (UniProt Q9UPN7) | -0.011 | 0.002 | 0.108 | 0.005 | 0.001
45 | PIK3C3 (UniProt Q8NEB9) | -0.038 | 0.005 | 0.009 | 0.009 | -0.01
46 | PLK1 (UniProt P53350) | 0.02 | 0.037 | 0.019 | -0.012 | 0.007
47 | PIP4K2C (UniProt Q8TBX8) | -0.148 | 0.034 | 0.05 | -0.029 | -0.042
48 | PTGR2 (UniProt Q8N8N7) | 0.004 | 0.055 | 0.581 (active) | -0.043 | -0.091
49 | PSMD2 (UniProt Q13200) | 0.026 | -0.097 | -0.059 | 0.008 | 0.016
50 | POLR2M (UniProt P0CAP2) | -0.021 | 0.096 | 0.045 | 0.004 | -0.062
51 | PTPA (UniProt Q15257) | -0.013 | 0.021 | 0.005 | -0.041 | -0.003
52 | PSMC4 (UniProt P43686) | 0.022 | -0.117 | -0.022 | 0.006 | 0.001
53 | POLR2A (UniProt P24928) | -0.014 | 0.158 | 0.031 | 0.17 | -0.059
54 | PEF1 (UniProt Q9UBV8) | 0.01 | 0.185 | 0.047 | -0.178 | -0.014
